Inhibition data for 14 compounds are collected here from ChEMBL document CHEMBL1961873, “Compounds: GSK PKIS; Assays: Nanosyn kinase panel” (2012).

Serine/threonine-protein kinase MARK1 (Homo sapiens), sequence (Q9P0L2 whole entry, looked up): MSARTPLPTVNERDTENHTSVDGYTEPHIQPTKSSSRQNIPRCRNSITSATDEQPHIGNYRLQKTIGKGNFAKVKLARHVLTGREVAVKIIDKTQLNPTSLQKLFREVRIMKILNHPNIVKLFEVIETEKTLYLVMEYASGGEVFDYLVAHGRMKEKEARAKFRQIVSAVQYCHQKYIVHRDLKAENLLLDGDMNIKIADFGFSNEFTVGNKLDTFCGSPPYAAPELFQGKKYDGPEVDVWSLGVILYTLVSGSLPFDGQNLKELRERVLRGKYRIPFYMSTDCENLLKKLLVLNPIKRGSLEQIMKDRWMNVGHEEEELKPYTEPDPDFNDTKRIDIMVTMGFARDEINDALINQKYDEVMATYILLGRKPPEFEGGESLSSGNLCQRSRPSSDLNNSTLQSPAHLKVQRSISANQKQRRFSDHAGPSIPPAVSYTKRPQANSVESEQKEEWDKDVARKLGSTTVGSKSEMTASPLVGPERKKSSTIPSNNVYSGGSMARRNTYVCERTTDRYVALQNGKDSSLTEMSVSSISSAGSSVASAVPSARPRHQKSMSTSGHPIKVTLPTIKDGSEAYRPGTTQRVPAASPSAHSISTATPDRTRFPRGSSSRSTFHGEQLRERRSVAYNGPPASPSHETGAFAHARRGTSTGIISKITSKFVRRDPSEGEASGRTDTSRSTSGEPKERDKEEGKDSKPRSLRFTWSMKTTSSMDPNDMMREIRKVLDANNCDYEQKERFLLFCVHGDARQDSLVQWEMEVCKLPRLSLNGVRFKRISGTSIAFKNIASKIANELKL

The first experiment has as its target Serine/threonine-protein kinase MARK1 (Homo sapiens) (UniProt Q9P0L2). The settings on record: at 1 µM.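 Also: reported values are mean percent inhibition of MARK1.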
Broadly, the inhibition is the relative decrease from the control value, in per cent. In the case of `COc1cccc(COc2cc(-n3cnc4ccccc43)sc2C(N)=O)c1`, the inhibition amounted to 1.16%.
For `COc1cc(C=NNc2ncnc3c2cnn3Cc2ccccc2)ccc1O`, the inhibition was found to be 1.36%.
The same measure, in the same setting: the same measure for `CCn1c(-c2nonc2N)nc2c(C#CC(C)(C)O)nc(O[C@@H](CN)c3ccccc3)cc21`: 93.1%; for `COc1cc2c(cc1Nc1nc(Nc3ccsc3C(N)=O)c3cc[nH]c3n1)N(C(=O)CN(C)C)CCC2`: 5.99%; for `NS(=O)(=O)c1ccc(N/C=C2\C(=O)Nc3ccc4ncsc4c32)cc1`: 53.8%.
The same measure, in the same setting: the same measure for `Nc1nonc1-c1nc2cnccc2n1C1CCCCC1`: 16.5%; for `COc1cccc(-n2ncc3c(N/N=C/c4ccncc4)ncnc32)c1`: 9.17%.
As to `Cc1cc(-c2ccco2)cc(C)c1/C=C/c1cncc(-c2nn[nH]n2)c1`, the inhibition stood at 1.26%.
Same read-out and setting: in the case of `CCn1c(-c2nonc2N)nc2c(C#CC(C)(C)O)ncc(OCC3CCNCC3)c21` it was 61.3%; in that of `Fc1ccc(-c2ncn(C3CCNCC3)c2-c2ccnc(Oc3ccccc3)n2)cc1`, 0.99%.
`NS(=O)(=O)c1ccc(-c2ccc3c(NC(=O)C4CC4)n[nH]c3c2)cc1`: the inhibition came to 2.18%.
As for `CCn1c(-c2nonc2N)nc2c(C#CCN)ncc(OCCCN)c21`, the inhibition came out at 11%.
For the compound `NC(=O)c1sc(-n2cnc3cc(C(F)(F)F)ccc32)cc1OCc1ccccc1Br`, the inhibition worked out at 1.6%.
Still for that read-out and setting: in the case of `CCn1c(-c2nonc2N)nc2c(C#CC(C)(C)O)ncc(OC[C@@H]3CCCN3)c21` it was 61.1%.

For the next experiment, the target named is MAP/microtubule affinity-regulating kinase 3 (Homo sapiens) (UniProt P27448). The settings on record: at 0.1 µM.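 Also: mean percent inhibition of MARK3 kinase activity, measured within the GSK PKIS screening panel.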
MAP/microtubule affinity-regulating kinase 3 (Homo sapiens), sequence (P27448 whole entry, looked up): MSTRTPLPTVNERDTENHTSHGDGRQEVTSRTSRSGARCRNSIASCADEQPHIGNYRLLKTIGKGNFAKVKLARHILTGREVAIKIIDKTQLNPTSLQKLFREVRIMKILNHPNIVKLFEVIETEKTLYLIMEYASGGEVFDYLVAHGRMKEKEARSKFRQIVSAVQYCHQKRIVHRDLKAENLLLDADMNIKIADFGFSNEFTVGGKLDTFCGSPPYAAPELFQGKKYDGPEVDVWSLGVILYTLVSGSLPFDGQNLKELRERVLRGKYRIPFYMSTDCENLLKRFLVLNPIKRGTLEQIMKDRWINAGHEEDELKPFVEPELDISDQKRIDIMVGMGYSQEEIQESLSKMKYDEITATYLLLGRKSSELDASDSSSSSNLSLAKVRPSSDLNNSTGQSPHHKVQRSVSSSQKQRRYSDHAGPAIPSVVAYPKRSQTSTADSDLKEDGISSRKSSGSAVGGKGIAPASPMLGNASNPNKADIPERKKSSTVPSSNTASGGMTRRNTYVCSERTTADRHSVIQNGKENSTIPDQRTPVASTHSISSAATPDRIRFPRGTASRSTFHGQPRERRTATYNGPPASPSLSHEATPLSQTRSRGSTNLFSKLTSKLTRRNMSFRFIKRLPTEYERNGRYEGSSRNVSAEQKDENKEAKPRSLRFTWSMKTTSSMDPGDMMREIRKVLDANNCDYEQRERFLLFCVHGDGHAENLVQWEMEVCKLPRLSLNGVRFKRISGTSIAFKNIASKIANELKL
Turning to `COc1cccc(COc2cc(-n3cnc4ccccc43)sc2C(N)=O)c1`, the inhibition turned out to be 2.28%.
For the compound `COc1cc(C=NNc2ncnc3c2cnn3Cc2ccccc2)ccc1O`, the inhibition turned out to be 0.53%.
On to `CCn1c(-c2nonc2N)nc2c(C#CC(C)(C)O)nc(O[C@@H](CN)c3ccccc3)cc21`, for which the inhibition was found to be 83.3%.
As for `COc1cc2c(cc1Nc1nc(Nc3ccsc3C(N)=O)c3cc[nH]c3n1)N(C(=O)CN(C)C)CCC2`, the inhibition was determined as 2.11%.
With `NS(=O)(=O)c1ccc(N/C=C2\C(=O)Nc3ccc4ncsc4c32)cc1`, the inhibition was 8.01%.
In the case of `Nc1nonc1-c1nc2cnccc2n1C1CCCCC1`, the inhibition came to 4.04%.
Still for that read-out and setting: the same measure for `COc1cccc(-n2ncc3c(N/N=C/c4ccncc4)ncnc32)c1`: 5.75%; for `Cc1cc(-c2ccco2)cc(C)c1/C=C/c1cncc(-c2nn[nH]n2)c1`: -0.4%.
Same read-out and setting: in the case of `CCn1c(-c2nonc2N)nc2c(C#CC(C)(C)O)ncc(OCC3CCNCC3)c21` it was 13%; in that of `Fc1ccc(-c2ncn(C3CCNCC3)c2-c2ccnc(Oc3ccccc3)n2)cc1`, 0.57%; in that of `NS(=O)(=O)c1ccc(-c2ccc3c(NC(=O)C4CC4)n[nH]c3c2)cc1`, 2.65%.
Same read-out and setting: in the case of `CCn1c(-c2nonc2N)nc2c(C#CCN)ncc(OCCCN)c21` it was 6.58%.
Take `NC(=O)c1sc(-n2cnc3cc(C(F)(F)F)ccc32)cc1OCc1ccccc1Br`: the inhibition was 1.11%.
Regarding `CCn1c(-c2nonc2N)nc2c(C#CC(C)(C)O)ncc(OC[C@@H]3CCCN3)c21`, the inhibition came out at 14.9%.
